Reference: the supplement of paper PMC3545927
This is one part of the list. No count for the full screen is at hand.

B1: FS-3187 (peptide)
chain: CAREKKDVPLAGNASASA
B2: FS-1793 (peptide)
chain: CARSLRFVTLAGNASASA
B3: FS-2997 (peptide)
chain: CARLRRVICAAGNASASA
B4: FS-2011 (peptide)
chain: CARFDRQASAAGNASASA
B5: FS-2928 (peptide)
chain: CARFVRDACAAGNASASA
B6: FS-2332 (peptide)
chain: CARFIRGVVDAGNASASA
B7: FS-1706 (peptide)
chain: CARFVRFVPLAGNASASA
B8: FS-2315 (peptide)
chain: CARTRKFVVDAGNASASA
B9: FS-1981 (peptide)
chain: CADDGRTCVDAGNASASA
B10: FS-2689 (peptide)
chain: CARKKKCKICAGNASASA
B11: HC2466 (peptide)
chain: CAMTPCSAHLAGNASASA
B12: HC2327 (peptide)
chain: CAEFPCHRPSAGNASASA
B13: HC1964 (peptide)
chain: CAEITTPCSGAGNASASA
B14: HC1863 (peptide)
chain: CATTACSGSWAGNASASA
B15: HC2495 (peptide)
chain: CASHPCSAHLAGNASASA
B16: FS-1080 (peptide)
chain: CASHAVVARSAGNASASA
B17: FS-897 (peptide)
chain: CAWRCRVARSAGNASASA
B18: HC768 (peptide)
chain: CASPPVVPQSAGNASASA
B19: FS-738 (peptide)
chain: CAYLSRVARSAGNASASA
B20: HC960 (peptide)
chain: CAAPPPSWDQAGNASASA
B21: HC536 (peptide)
chain: CALVILNAASAGNASASA
B22: HC2323 (peptide)
chain: CAEAPCHRPSAGNASASA
B23: HC1717 (peptide)
chain: CAMESCSQHLAGNASASA
B24: HC1891 (peptide)
chain: CATTPCSDSWAGNASASA
B25: HC1714 (peptide)
chain: CAMEKCSQHLAGNASASA
B26: HC562 (peptide)
chain: CALPQRAYALAGNASASA
B27: FS-356 (peptide)
chain: CALPARDKRKAGNASASA
B28: FS-1466 (peptide)
chain: CALSIRDARMAGNASASA
B29: HC1197 (peptide)
chain: CALPAPNYTFAGNASASA
B30: HC899 (peptide)
chain: CALPQDAVSRAGNASASA
B31: FS-1363 (peptide)
chain: CALPQRLPRAAGNASASA
B32: FS-136 (peptide)
chain: CALSIRDKRKAGNASASA
B33: FS-254 (peptide)
chain: CAIPARELRNAGNASASA
B34: FS-599 (peptide)
chain: CAIPARMKRAAGNASASA
B35: HC1498 (peptide)
chain: CASLTERLYVAGNASASA
B36: HC1937 (peptide)
chain: CATTPCSGSSAGNASASA
B37: HC574 (peptide)
chain: CAMALTLSPYAGNASASA
B38: HC478 (peptide)
chain: CAGVEHRLEAAGNASASA
B39: FS-1026 (peptide)
chain: CALPARDKRAAGNASASA
B40: FS-54 (peptide)
chain: CALPNREDRAAGNASASA
B41: FS-1083 (peptide)
chain: CASPIRTPRAAGNASASA
B42: HC1486 (peptide)
chain: CASDIRTEEAAGNASASA
B43: FS-1282 (peptide)
chain: CASRDRFRRSAGNASASA
B44: FS-339 (peptide)
chain: CAIPSGFRRSAGNASASA
B45: FS-1088 (peptide)
chain: CASRSLSRRSAGNASASA
B46: FS-1367 (peptide)
chain: CALRMFERRSAGNASASA

Biological target: furin, P09958
Assay: furin cleavage Z-score vs untreated control; higher = more cleavage, active = 3.5 or more, inactive = 1 or less, 8 variable residues between constant flanks
Method in brief: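 In 50 mM HEPES pH 7.5 with CaCl2 and NaCl, purified furin was incubated with bead-anchored 8-mer peptide–cDNA fusions at 1:10 enzyme:substrate in 0.01 ml. Incubation times were 7.5, 15 and 30 min. DNA set free by cleavage was adapter-tagged by PCR and sequenced, with read counts taken as abundance. Log counts relative to furin-free reactions, after lowess adjustment and median absolute deviation scaling, form the cleavage Z-score.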

Sequence of furin, P09958 (P09958 whole entry): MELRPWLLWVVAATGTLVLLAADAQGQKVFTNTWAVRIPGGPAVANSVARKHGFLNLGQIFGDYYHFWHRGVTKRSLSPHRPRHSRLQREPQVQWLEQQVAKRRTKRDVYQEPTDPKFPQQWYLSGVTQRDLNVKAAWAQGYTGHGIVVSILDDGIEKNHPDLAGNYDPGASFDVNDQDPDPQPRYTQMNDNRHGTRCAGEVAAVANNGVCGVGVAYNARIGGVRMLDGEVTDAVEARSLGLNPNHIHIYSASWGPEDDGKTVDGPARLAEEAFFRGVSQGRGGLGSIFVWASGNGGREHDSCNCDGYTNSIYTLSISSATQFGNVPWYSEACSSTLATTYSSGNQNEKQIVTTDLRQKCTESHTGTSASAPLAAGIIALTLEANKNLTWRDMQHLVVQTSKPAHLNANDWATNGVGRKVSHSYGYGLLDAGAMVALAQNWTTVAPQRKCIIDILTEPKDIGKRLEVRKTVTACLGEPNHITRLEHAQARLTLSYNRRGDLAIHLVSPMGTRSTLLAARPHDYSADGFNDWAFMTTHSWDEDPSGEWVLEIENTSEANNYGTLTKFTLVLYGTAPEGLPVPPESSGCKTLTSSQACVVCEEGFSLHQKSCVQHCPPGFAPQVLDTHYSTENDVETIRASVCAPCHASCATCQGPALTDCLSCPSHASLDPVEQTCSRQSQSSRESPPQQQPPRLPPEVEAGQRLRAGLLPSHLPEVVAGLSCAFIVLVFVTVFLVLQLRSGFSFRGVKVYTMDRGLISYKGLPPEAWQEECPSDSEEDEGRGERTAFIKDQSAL

Row | Sequence | furin cleavage Z-score (7.5 min) | furin cleavage Z-score (15 min) | furin cleavage Z-score (30 min)
1 | B1 | 0.508 (inactive) | 2.05 | -1.3 (inactive)
2 | B2 | 0.3 (inactive) | 1.63 | 1.68
3 | B3 | -0.794 (inactive) | -0.656 (inactive) | -0.232 (inactive)
4 | B4 | -0.397 (inactive) | -0.361 (inactive) | -1.3 (inactive)
5 | B5 | 0.546 (inactive) | 1.42 | 3.66 (active)
6 | B6 | 3.17 | 2.98 | 5.27 (active)
7 | B7 | 1.17 | 1.76 | 4.38 (active)
8 | B8 | 0.233 (inactive) | -0.721 (inactive) | -0.0413 (inactive)
9 | B9 | -1.75 (inactive) | -1.46 (inactive) | -0.526 (inactive)
10 | B10 | -0.917 (inactive) | -0.723 (inactive) | -0.00697 (inactive)
11 | B11 | -1.89 (inactive) | 0.877 (inactive) | -0.495 (inactive)
12 | B12 | -0.796 (inactive) | -0.578 (inactive) | -1.81 (inactive)
13 | B13 | -1.53 (inactive) | -0.885 (inactive) | -1.78 (inactive)
14 | B14 | -0.8 (inactive) | -0.656 (inactive) | -0.444 (inactive)
15 | B15 | 1.02 | 0.719 (inactive) | 0.0481 (inactive)
16 | B16 | 4.85 (active) | 4.91 (active) | 5.66 (active)
17 | B17 | 5.68 (active) | 5.73 (active) | 6.03 (active)
18 | B18 | -0.954 (inactive) | 0.785 (inactive) | -0.882 (inactive)
19 | B19 | 9.42 (active) | 9.32 (active) | 8.94 (active)
20 | B20 | -0.113 (inactive) | -0.447 (inactive) | -0.277 (inactive)
21 | B21 | 1.04 | -0.834 (inactive) | 0.192 (inactive)
22 | B22 | 0.662 (inactive) | -0.37 (inactive) | -0.247 (inactive)
23 | B23 | 0.437 (inactive) | 1.13 | -0.426 (inactive)

Row | Sequence | furin cleavage Z-score (7.5 min) | furin cleavage Z-score (15 min) | furin cleavage Z-score (30 min)
24 | B24 | -1.12 (inactive) | -0.376 (inactive) | -2.36 (inactive)
25 | B25 | 1.25 | 0.88 (inactive) | 0.181 (inactive)
26 | B26 | -0.111 (inactive) | 0.523 (inactive) | 0.909 (inactive)
27 | B27 | 3.1 | 4.69 (active) | 4.42 (active)
28 | B28 | -0.476 (inactive) | 0.981 (inactive) | -0.151 (inactive)
29 | B29 | 0.169 (inactive) | -0.15 (inactive) | -0.727 (inactive)
30 | B30 | 0.79 (inactive) | -0.97 (inactive) | -1.66 (inactive)
31 | B31 | 10.1 (active) | 7.22 (active) | 9.33 (active)
32 | B32 | 4.28 (active) | 3.15 | 5.72 (active)
33 | B33 | 1.11 | 0.407 (inactive) | -8.8e-05 (inactive)
34 | B34 | 10.3 (active) | 9.08 (active) | 8.29 (active)
35 | B35 | -0.595 (inactive) | 0.519 (inactive) | 0.245 (inactive)
36 | B36 | -1.48 (inactive) | -0.199 (inactive) | -0.0714 (inactive)
37 | B37 | -0.719 (inactive) | -0.267 (inactive) | 0.328 (inactive)
38 | B38 | -0.376 (inactive) | -1.52 (inactive) | -2.05 (inactive)
39 | B39 | 9.51 (active) | 8.58 (active) | 8.12 (active)
40 | B40 | 0.255 (inactive) | -1.19 (inactive) | -1.7 (inactive)
41 | B41 | 4.85 (active) | 4.51 (active) | 4.42 (active)
42 | B42 | 0.515 (inactive) | -1.04 (inactive) | -1.3 (inactive)
43 | B43 | 13 (active) | 12.2 (active) | 9.49 (active)
44 | B44 | -0.371 (inactive) | -1.96 (inactive) | -0.569 (inactive)
45 | B45 | 8.82 (active) | 10.1 (active) | 7.4 (active)
46 | B46 | 0.304 (inactive) | -0.351 (inactive) | 0.543 (inactive)
